Experimental data reported in PubChem BioAssay (NCI).
Compounds without any hit were thinned out: in the full panel of roughly 83,000, 20% have a hit.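 Negative percent growth values reflect cell death: -40 means 40% of the cells present at the start died, and -100 means all died.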 Active and inactive are the calls of the source. The calls were made as follows: active = growth percent below 10; inactive = the rest.

Assays:
Experiment in all cases: NCI-60 one-dose screen, 48 h (100 = growth as untreated, 0 = no growth, -100 = all killed)
[1] = test system: NCI-H226 lung; details: 10 µM
[2] = test system: NCI-H322M lung; details: 10 µM
[3] = test system: HOP-62 NSCLC; details: 10 µM
[4] = test system: A549/ATCC NSCLC; details: 10 µM
[5] = test system: 786-0 renal; details: 10 µM
[6] = test system: COLO 205 colon; details: 10 µM
[7] = test system: DU-145 prostate; details: 10 µM
[8] = test system: SF-268 CNS; details: 10 µM
[9] = test system: SF-295 CNS; details: 10 µM
[10] = test system: SF-539 CNS; details: 10 µM
[11] = test system: HCT-15 colon; details: 10 µM
[12] = test system: SNB-75 CNS; details: 10 µM
[13] = test system: SNB-19 CNS; details: 10 µM
[14] = test system: U251 CNS; details: 10 µM
[15] = test system: PC-3 prostate; details: 10 µM
[16] = test system: EKVX NSCLC; details: 10 µM
[17] = test system: UO-31 renal; details: 10 µM
[18] = test system: ACHN renal; details: 10 µM
[19] = test system: HL-60(TB) leukemia; details: 10 µM unless noted
[20] = test system: CCRF-CEM leukemia; details: 10 µM

Measured: growth

CC(=O)O[C@@H]1C[C@H]2O[C@@H]3C=C(C)CC[C@]3(C)[C@]1(C)[C@]21CO1
active: [3] 6.11% | [5] 7.07% | [6] -61.3% | [10] -23.1% | [11] 3.87% | [13] 3.18% | [14] 5.85% | [19] -33.9% | [20] -3.18%
inactive: [1] 22.3% | [2] 18.8% | [4] 12.8% | [7] 16.8% | [8] 15.3% | [9] 34.1% | [12] 29.4% | [15] 24.8% | [16] 26% | [17] 53.3% | [18] 23%

C[C@@H]1CCC/C=C/[C@H]2C[C@@H](O)C[C@@H]2[C@@H](O)/C=C/C(=O)O1
inactive: [4] 16.1% | [7] 28.4% | [8] 17.6% | [9] 21.6% | [10] 31.7% | [11] 11.2% | [12] 47% | [13] 30.2% | [14] 17.6% | [15] 19.5% | [16] 11.5% | [20] 12.3%
active: [1] 7.32% | [2] 6.35% | [3] 1.72% | [5] -31.4% | [6] -84.3% | [17] 6.57% | [18] 9.31% | [19] -22.7%

CC1=C(CN(O)C(N)=O)C2=C(C)C3(CC3)[C@](C)(O)C(=O)C2=C1
active: [4] 0.401% | [6] -11.9% | [9] 0.35% | [10] -1.94% | [11] 1.38% | [12] -22.2% | [15] 8.93% | [16] 8.16% | [17] -20.3% | [18] -5.65% | [19] -16.6% | [20] 1.19%
inactive: [1] 105% | [2] 26.8% | [3] 11.4% | [5] 14.9% | [7] 10% | [8] 13.6% | [13] 32.5% | [14] 23.8%

C[C@@H]1C[C@H]2C(=O)O[C@@H](C)C(NC(=O)[C@H](Cc3cc(F)cc(F)c3)NC(=O)Nc3ccc(OS(=O)(=O)F)cc3)C(=O)N3CCC[C@H]3C(=O)N3CCO[C@H](C)[C@H]3C(=O)N[C@@H](CO)C(=O)N2C1 (stereo not given in full)
active: [1] -3.99% | [6] -19.1%
inactive: [2] 54% | [3] 33% | [4] 31% | [5] 42.7% | [7] 28% | [8] 33.2% | [9] 11.4% | [10] 39.5% | [11] 82.9% | [12] 34.4% | [13] 24.2% | [14] 29.6% | [15] 19.9% | [16] 34% | [17] 88.7% | [18] 93.5% | [19] 13.3% | [20] 34.1%

C/C=C\C(=O)O[C@@H]1CC2O[C@@H]3C=C(C)C(=O)C[C@]3(C)[C@]1(C)[C@]21CO1
active: [1] -20.5% | [2] -11% | [3] -32.6% | [4] -5.19% | [5] -20.2% | [6] -55.3% | [7] -15.1% | [8] 0.463% | [9] -18.2% | [10] -31.9% | [11] -5% | [12] -14.8% | [13] -10.5% | [14] -11% | [15] -2.85% | [16] -2.36% | [17] -12.4% | [18] -28.6% | [19] -47.3% | [20] -12.8%

C=C1[C@@H](C)C2[C@H](Cc3ccccc3)NC(=O)[C@]23[C@H](OC(C)=O)/C=C/[C@@](C)(O)C(=O)[C@@H](C)C/C=C/[C@H]3[C@@H]1O (stereo not given in full)
active: [3] 9.38% | [12] -10.7% | [17] -14.6%
inactive: [1] 53.4% | [2] 87.9% | [4] 22.7% | [5] 28.8% | [6] 35% | [7] 48% | [8] 34.5% | [9] 51.4% | [10] 24% | [11] 45.8% | [13] 50.4% | [14] 29.1% | [15] 69.4% | [16] 50.5% | [18] 41.9% | [19] 31.7% | [20] 48.7%

N#Cc1nc(-c2ccccc2)oc1N1CCC(S(=O)(=O)F)CC1
inactive: [1] 98.4% | [2] 115% | [3] 95.9% | [4] 102% | [5] 81.5% | [6] 114% | [7] 101% | [8] 92.3% | [9] 100% | [10] 91.1% | [11] 103% | [12] 102% | [13] 98.6% | [14] 98.6% | [15] 99.3% | [16] 103% | [17] 86.7% | [18] 94.6% | [19] 98.6% | [20] 100%
